{"source": "PubChem BioAssay AID2479", "about": "(National Center for Advancing Translational Sciences (NCATS), 2010)", "note": "Records with an inconclusive call do not appear. The source made the active and inactive calls. Calls come from the whole dose curve."}
{"biological_target": "Thyroid hormone receptor beta (Homo sapiens) (UniProt P10828)", "sequence (P10828 whole entry, looked up)": "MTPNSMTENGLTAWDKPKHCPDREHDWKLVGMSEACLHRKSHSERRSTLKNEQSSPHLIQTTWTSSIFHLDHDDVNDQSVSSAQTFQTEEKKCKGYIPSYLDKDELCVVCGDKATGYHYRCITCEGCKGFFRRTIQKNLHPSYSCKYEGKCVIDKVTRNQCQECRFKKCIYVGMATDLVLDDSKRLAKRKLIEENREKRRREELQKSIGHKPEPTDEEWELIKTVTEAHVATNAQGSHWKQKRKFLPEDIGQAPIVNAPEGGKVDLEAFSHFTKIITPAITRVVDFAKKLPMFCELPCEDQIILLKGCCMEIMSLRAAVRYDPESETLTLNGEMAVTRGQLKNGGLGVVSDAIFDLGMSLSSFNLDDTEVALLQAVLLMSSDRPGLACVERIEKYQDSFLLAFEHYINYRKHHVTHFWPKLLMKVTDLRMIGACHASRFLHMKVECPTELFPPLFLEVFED", "experiment": "Gene Reporter Secondary Assay for Inhibitors of the Interaction of Thyroid Hormone Receptor and Steroid Receptor Coregulator 2 in a Thyroid Receptor Assay", "settings": "WRO cells TRb DR4-TRE luciferase reporter, T3, 20 h", "from_the_text": "NIH Molecular Libraries Probe Production Network [MLPCN] NIH Chemical Genomics Center [NCGC] MLPCN Grant: DK058080 Assay Provider: R. Kip Guy, St. Jude Children's Research Hospital NCGC Assay Overview: Thyroid receptor (TR) regulates many homeostatic processes including basal metabolism, cardiovascular function, body weight, and lipid trafficking. TR modulators are potential therapeutics for obesity and hyperlipidemias but current thyroid analogs have undesirable side effects, particularly cardiac stimulation. This secondary assay characterized compounds identified in the qHTS for Inhibitors of the Interaction of Thyroid Hormone Receptor and Steroid Receptor Coregulator 2 (PubChem AID 1485). The human follicular thyroid carcinoma cell line WRO (kindly provided by Dr. M. D. Ringel) stably expresses TRb and a luciferase reporter gene fused to TR response element. The addition of T3 ligand elevates expression of the TRE luciferase reporter (DR4-TRE-luc).\nNCGC Assay Protocol Summary: Cells were maintained in RPMI 1640 culture medium supplemented with 10% heat-inactivated FBS, 0.33 mg/ml hygromycin, 0.33 mg/ml geneticin, 50 units/ml penicillin, 50 ug/ml streptomycin. Cells were harvested and resuspended at 330,000 cells/ml in assay medium (50% DMEM 50% F-12 medium without Phenol-Red (Cellgro #16-405-CV), L-glutamine, 10% heat inactivated and charcoal treated FBS, 100 uM non-essential amino acid, 50 units/ml penicillin, 50 ug/ml streptomycin). Cells were dispensed at 8,000 cells/25 ul/well into 384 well plates (Corning 3917) and incubated 12 hr at 37 C and 5% CO2. Following transfer of 130 nL compound (ranging from 0.2 to 52 uM) and T3 (100 nM final concentration), the plates were incubated 20 hr incubation at 37 C and 5% CO2. Plates were then equilibrated at ambient temperature for 30 min, 25 ul of Bright-Glo (Promega) was added and luminescence was detected by an EnVision (PerkinElmer)."}
{"smiles": "C[S+](=O)([O-])c1ccc(C(=O)OCC(=O)N2CCN([S+](C)(=O)[O-])CC2)cc1[N+](=O)[O-]", "outcome": "inactive"}
{"smiles": "Cc1ccccc1NC(=O)COC(=O)c1ccc(S(C)(=O)=O)c([N+](=O)[O-])c1", "Potency": "22.9 µM (active)"}
{"smiles": "O=C(COC(=O)c1cccc([N+](=O)[O-])c1Cl)NC1C2CC3CC(C2)CC1C3", "note": "(centres undefined)", "outcome": "inactive"}
{"smiles": "CN1CCN(C(=O)COC(=O)c2ccc(S(C)(=O)=O)c([N+](=O)[O-])c2)CC1", "Potency": "33.9 µM (active)"}
{"smiles": "O=C(COC(=O)c1cccc([N+](=O)[O-])c1)NC1C2CC3CC(C2)CC1C3", "note": "(centres undefined)", "outcome": "inactive"}
{"smiles": "O=C(COC(=O)c1ccc(Cl)c([N+](=O)[O-])c1)NC1C2CC3CC(C2)CC1C3", "note": "(centres undefined)", "outcome": "inactive"}
{"smiles": "CS(=O)(=O)c1ccc(C(=O)OCC(=O)N2Cc3ccccc3C2)cc1[N+](=O)[O-]", "Potency": "12.6 µM (active)"}
{"smiles": "CS(=O)(=O)c1ccc(C(=O)OCC(=O)Nc2cc(C(F)(F)F)ccc2Cl)cc1[N+](=O)[O-]", "Potency": "22.7 µM (active)"}
{"smiles": "CS(=O)(=O)c1ccc(C(=O)OCC(=O)N2CC(=O)Nc3ccccc32)cc1[N+](=O)[O-]", "Potency": "15.8 µM (active)"}
{"smiles": "CC(=O)Nc1cccc(C(=O)OCC(=O)NC(=O)C2CCCCC2)c1", "outcome": "inactive"}
{"smiles": "CC(=O)N1CCN(C(=O)COC(=O)c2ccc([S+](C)(=O)[O-])c([N+](=O)[O-])c2)CC1", "outcome": "inactive"}
{"smiles": "CS(=O)(=O)c1ccc(-c2nnc(-c3ccccc3)o2)cc1[N+](=O)[O-]", "Potency": "15.7 µM (active)"}
{"smiles": "CS(=O)(=O)c1ccc(C(=O)OCC(=O)NC(=O)NC2CCCCC2)cc1[N+](=O)[O-]", "Potency": "12.7 µM (active)"}
{"smiles": "O=C(COC(=O)c1cc([N+](=O)[O-])ccc1Cl)NC1C2CC3CC(C2)CC1C3", "note": "(centres undefined)", "outcome": "inactive"}
{"smiles": "COc1cccc(CNC(=O)COC(=O)c2ccc(S(C)(=O)=O)c([N+](=O)[O-])c2)c1", "Potency": "21.5 µM (active)"}
{"smiles": "C[S+](=O)([O-])c1ccc(C(=O)OCC(=O)N2CCNC(=O)C2)cc1[N+](=O)[O-]", "outcome": "inactive"}
{"smiles": "O=C(COC(=O)c1ccc2ncsc2c1)NC(=O)C1CCCCC1", "outcome": "inactive"}
{"smiles": "O=C(COC(=O)c1ccc(C(F)(F)F)cc1)NC(=O)C1CCCCC1", "outcome": "inactive"}
{"smiles": "CS(=O)(=O)c1ccc(C(=O)OCC(=O)NCC2CCCO2)cc1[N+](=O)[O-]", "note": "(centres undefined)", "Potency": "15.2 µM (active)"}
{"smiles": "CC1CCCCN1C(=O)COC(=O)c1ccc(S(C)(=O)=O)c([N+](=O)[O-])c1", "note": "(centres undefined)", "Potency": "12.6 µM (active)"}
{"smiles": "CCN1CCN(C(=O)COC(=O)c2ccc(S(C)(=O)=O)c([N+](=O)[O-])c2)CC1C", "note": "(centres undefined)", "Potency": "26.3 µM (active)"}
{"smiles": "Cc1cc(C(=O)OCC(=O)NC(=O)C2CCCCC2)ccc1[N+](=O)[O-]", "outcome": "inactive"}
{"smiles": "C[S+](=O)([O-])c1ccc(C(=O)OCC(=O)NC2C3CC4CC(C3)CC2C4)cc1", "note": "(centres undefined)", "outcome": "inactive"}
{"smiles": "CS(=O)(=O)c1ccc(-c2nnc(-c3ccccc3)s2)cc1[N+](=O)[O-]", "Potency": "11.1 µM (active)"}
{"smiles": "CC(=O)c1cccc(NC(=O)C(C)OC(=O)c2ccc(S(C)(=O)=O)c([N+](=O)[O-])c2)c1", "note": "(centres undefined)", "Potency": "14.9 µM (active)"}
{"smiles": "CS(=O)(=O)c1ccc(C(=O)OCC(=O)N2CCOCC2)cc1[N+](=O)[O-]", "Potency": "23 µM (active)"}
{"smiles": "CCN1CCN(C(=O)COC(=O)c2ccc(S(C)(=O)=O)c([N+](=O)[O-])c2)C(C)C1", "note": "(centres undefined)", "Potency": "23.5 µM (active)"}
{"smiles": "O=C(COC(=O)c1cc([N+](=O)[O-])ccc1F)NC1C2CC3CC(C2)CC1C3", "note": "(centres undefined)", "outcome": "inactive"}
{"smiles": "CCN(CC)C(=O)COC(=O)c1ccc(S(C)(=O)=O)c([N+](=O)[O-])c1", "Potency": "16.8 µM (active)"}
{"smiles": "O=C(COC(=O)c1ccc(F)c([N+](=O)[O-])c1)NC1C2CC3CC(C2)CC1C3", "note": "(centres undefined)", "outcome": "inactive"}
{"smiles": "Cc1ccc(F)cc1NC(=O)COC(=O)c1ccc(S(C)(=O)=O)c([N+](=O)[O-])c1", "Potency": "17.9 µM (active)"}
{"smiles": "CS(=O)(=O)c1ccc(C(=O)OCC(=O)N2CCc3ccccc32)cc1[N+](=O)[O-]", "Potency": "18.6 µM (active)"}
{"smiles": "CS(=O)(=O)c1ccc(C(=O)OCC(=O)N2CCCC2)cc1[N+](=O)[O-]", "Potency": "17.7 µM (active)"}
{"smiles": "CC1(C)C2CCC1(C)C(NC(=O)COC(=O)c1ccc(S(C)(=O)=O)c([N+](=O)[O-])c1)C2", "note": "(centres undefined)", "Potency": "12.9 µM (active)"}
